# Inconclusive results are not listed. Active and inactive are the calls of the source. Calls come from the whole dose curve; as a rule, active = well fitted inhibition curve with a large enough effect in the signal ratio in the repeat runs (not every such curve was filed as active); inconclusive = weak or mixed curves, or effect the other way; inactive = no such curve, though single readings can be large or run the other way; the % refers to the signal ratio.
# Target: Vitamin D3 receptor (Homo sapiens) (UniProt P11473)
# Assay: qHTS assay to identify small molecule antagonists of the vitamin D receptor (VDR) signaling pathway (AID 743223)
# Conditions: VDR-UAS-bla HEK293T, beta-lactamase FRET ratio, 16 h; series mostly up to 61 µM; activity change, negative = inhibition: at the top concentration
# Text: U.S. Tox21 Program National Center for Advancing Translational Sciences [NCATS] NIH Chemical Genomics Center [NCGC] U.S. Environmental Protection Agency [EPA] National Institutes of Environmental Health Sciences [NIEHS] National Toxicology Program [NTP] U.S. Food and Drug Administration [FDA] Tox21 Assay Overview: The vitamin D receptor (VDR), a member of nuclear hormone receptor superfamily, plays a critical role in calcium homeostasis and bone metabolism. It is also involved in cell differentiation and growth, and thrombogenicity.
# Tox21 Assay Protocol Summary: VDR-bla cells were dispensed at 2,000 cells/5 uL of assay medium per well into black wall/clear-bottom 1536-well plates using a Multidrop Combi (Thermo Fisher Scientific, Waltham, MA) dispenser. After the assay plates were incubated at a 37C and 5% CO2 for 4 h, 23 nL of compounds dissolved in DMSO, positive controls or DMSO only was transferred to the assay plate by a Pintool station (Kalypsys, San Diego, CA), followed by addition of 1 uL of 1alpha, 25-Dihydroxy Vitamin D3 (3 nM, final concentration in the wells) using a Bioraptr Flying Reagent Dispenser (FRD) workstation (Beckman Coulter, Indianapolis, IN). The plates were incubated at 37C and 5% CO2 for 16 h, and then 1 uL of LiveBLAzerTM B/G FRET substrate was added using a Bioraptr FRD. The plates were incubated at room temperature for 2 h and fluorescence intensity was measured by an Envision plate reader (PerkinElmer, Shelton, CT).
# % is set by controls: 0 for no effect and ±100 for the full control effect.
# Chain of Vitamin D3 receptor (Homo sapiens) (P11473 whole entry, looked up): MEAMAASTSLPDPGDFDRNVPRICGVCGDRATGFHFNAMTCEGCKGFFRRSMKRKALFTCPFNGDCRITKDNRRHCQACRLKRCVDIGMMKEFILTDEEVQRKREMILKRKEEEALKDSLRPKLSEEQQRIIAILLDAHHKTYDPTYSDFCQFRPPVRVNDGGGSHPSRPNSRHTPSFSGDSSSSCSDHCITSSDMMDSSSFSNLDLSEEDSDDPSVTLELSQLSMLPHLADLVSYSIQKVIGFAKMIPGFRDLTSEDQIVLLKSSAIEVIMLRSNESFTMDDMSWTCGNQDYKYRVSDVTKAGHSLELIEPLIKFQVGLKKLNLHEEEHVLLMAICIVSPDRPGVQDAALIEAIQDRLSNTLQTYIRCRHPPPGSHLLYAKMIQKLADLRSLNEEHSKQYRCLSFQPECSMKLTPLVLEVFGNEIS
SMILES,"activity change, negative = inhibition",outcome
Nc1nc2ccc(OC(F)(F)F)cc2s1,-0.892% (inactive),
Cc1c(C2(c3cc(Br)c(O)c(Br)c3C)OS(=O)(=O)c3ccccc32)cc(Br)c(O)c1Br,-3.11% (inactive),
CC(C)Cc1ccc(CC(=O)O)cc1,-10.8% (inactive),
CN(C)CC/C=C1\c2ccccc2Sc2ccc(Cl)cc21,-19% (inactive),
CCN(Cc1cccc(S(=O)(=O)O)c1)c1ccc(C(=C2C=CC(=[N+](CC)Cc3cccc(S(=O)(=O)O)c3)C=C2)c2ccccc2S(=O)(=O)[O-])cc1,-2.31% (inactive),
COc1ccc(C(=O)NCc2ccc(OCCN(C)C)cc2)cc1OC,1.64% (inactive),
COc1cc(NCc2ccc3nc(N)nc(N)c3c2C)cc(OC)c1OC,-2.69% (inactive),
CC[C@H]1OC(=O)[C@H](C)[C@@H](O[C@H]2C[C@@](C)(OC)[C@@H](O)[C@H](C)O2)[C@H](C)[C@@H](O[C@@H]2O[C@H](C)C[C@H](N(C)C)[C@H]2O)[C@](C)(O)C[C@@H](C)/C(=N\OCOCCOC)[C@H](C)[C@@H](O)[C@]1(C)O,7.04% (inactive),
COc1ccc2nc(S(=O)Cc3ncc(C)c(OC)c3C)[nH]c2c1 (stereo not given),,inactive
C=C(C)C(=O)OCCC(F)(F)C(F)(F)C(F)(F)C(F)(F)C(F)(F)C(F)(F)F,3.59% (inactive),
CC(=O)OCCC1CCCCC1,9.08% (inactive),
CCC(=O)OCc1ccc(OC)cc1,10.5% (inactive),
CC(=O)NCCO,10.5% (inactive),
CCN(CC)CC(=O)Nc1c(C)cccc1C(=O)OC,3.08% (inactive),
Cc1ccc(N(CC2=NCCN2)c2cccc(O)c2)cc1,-5.57% (inactive),
CN1C(CSCC(F)(F)F)Nc2cc(Cl)c(S(N)(=O)=O)cc2S1(=O)=O (stereo not given),5.13% (inactive),
C/C(C=O)=C\c1ccccc1,-9.14% (inactive),
CC(=O)N[C@@H](Cc1ccc(O)cc1)C(=O)O,-4.86% (inactive),
O=C1OC(=O)c2c(Br)c(Br)c(Br)c(Br)c21,9.78% (inactive),
O=C1NC(=O)c2cccc3cccc1c23,-2.16% (inactive),

SMILES,"activity change, negative = inhibition",outcome
Oc1ccc2c(c1)Cc1ccccc1-2,-2.85% (inactive),
FC(F)(F)C(F)(F)C(F)(F)C(F)(F)CCI,13.9% [at 28.5 µM] (inactive),
CC(C)OC(=O)c1ccccc1C(=O)OC(C)C,0.659% (inactive),
CCOC(=O)c1ccc(NC(=O)CN2CCCCC2)cc1,5.24% (inactive),
CC(C)(C)CCCCCCOC(=O)c1ccccc1C(=O)OCCCCCCC(C)(C)C,5.19% (inactive),
CC(C)c1ccc(C(=O)N=C(N)N)cc1S(C)(=O)=O,7.46% (inactive),
CNC1CCCN(c2c(F)cc3c(=O)c(C(=O)O)cn(C4CC4)c3c2OC)C1 (stereo not given),1.95% (inactive),
COc1ccc(N)c([N+](=O)[O-])c1,-12.6% (inactive),
CC(C)(C)C(O)/C=C/c1ccc2c(c1)OCO2 (stereo not given),-4.54% (inactive),
O=P(O)(O)Oc1ccccc1,18.6% (inactive),
CCCCCCCC(=O)Oc1c(Br)cc(C#N)cc1Br,-0.271% (inactive),
O=C(c1ccccc1)c1ccc(O)cc1,-2.97% [at 78.8 µM] (inactive),
CCCCCCCC(=O)OCCCCCC,0.657% (inactive),
C=Cc1ccc(OC(C)=O)cc1,-0.459% (inactive),
Cc1ccc2nc(N)[nH]c(=O)c2c1Sc1ccncc1,13.2% (inactive),
Cc1cc(CCCOc2c(C)cc(-c3noc(C(F)(F)F)n3)cc2C)on1,1.13% (inactive),
O=C1CC[C@@H](C(=O)O)N1,6.48% (inactive),
CC(=O)OCC(C)C,-17.7% (inactive),
O=C(O)c1ccc(O)cc1O,0.364% [at 78.8 µM] (inactive),
CCCCCCCC/C=C/C(=O)O,-13.8% (inactive),
